SMILES strings stand for the structures. Several values for one entry are separate records, joined by “and”; a condition that tells them apart may be missing. Equal values may be shown once. About 5,700 (36%) of roughly 16,000 compounds were called active. About 24% were inconclusive and are not listed. The list shows a part of the results. Values without a mark were called inactive. Calls come from the whole dose curve; as a rule, active = well fitted curve in the direction sought with a large enough effect; inconclusive = small, poorly fitted or top-dose-only effect, or effect the other way; inactive = no such curve, though single readings can be large or run the other way.

By AC50 is commonly meant the concentration at which the activity in the assay is half-maximal.
% is set by controls: 0 for no effect and ±100 for the full control effect.

Sequence of Cytochrome P450 1A2 (Homo sapiens) (P05177 whole entry, looked up): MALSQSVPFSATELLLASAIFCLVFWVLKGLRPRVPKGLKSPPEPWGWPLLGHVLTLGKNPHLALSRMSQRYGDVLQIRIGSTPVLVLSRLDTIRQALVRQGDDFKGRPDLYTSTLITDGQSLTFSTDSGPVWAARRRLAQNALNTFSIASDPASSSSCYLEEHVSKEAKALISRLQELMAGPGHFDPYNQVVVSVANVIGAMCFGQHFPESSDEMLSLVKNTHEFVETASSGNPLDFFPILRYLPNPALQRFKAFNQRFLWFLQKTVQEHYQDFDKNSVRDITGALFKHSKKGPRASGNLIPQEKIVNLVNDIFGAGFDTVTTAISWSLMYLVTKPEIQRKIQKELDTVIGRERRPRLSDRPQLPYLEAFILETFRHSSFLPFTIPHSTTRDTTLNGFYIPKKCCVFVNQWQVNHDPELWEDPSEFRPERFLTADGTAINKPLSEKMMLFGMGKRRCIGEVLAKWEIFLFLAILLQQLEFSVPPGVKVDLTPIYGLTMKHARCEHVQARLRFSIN

The experiment addresses Cytochrome P450 1A2 (Homo sapiens) (UniProt P05177). The experiment is described as follows: Cytochrome panel assay with activity outcomes. The settings on record: recombinant CYP, pro-luciferin dealkylation, luminescence, p450-cyp1a2; series mostly up to 57.1 µM; activity, negative = inhibition: at the top concentration.
`Cc1cc(C)c(S(C)(=O)=O)c(Oc2ccc(F)cc2)n1`: the AC50 is 10 µM (active). On to `O=C(NCc1ccccc1)c1onc(CSc2ccc(F)cc2)c1C(=O)NCCCN1CCOCC1`, for which the “activity, negative = inhibition” value was -21.4%. Regarding `NS(=O)(=O)c1ccc(N=Nc2ccc(O)c(C(=O)O)c2)cc1`, the activity, negative = inhibition is -20.9% [at 11.4 µM]. Consider `CN(C)c1ccc(-c2ccc3ncnc(NC4CC4)c3c2)cc1`, for which the AC50 is 0.2 µM (active).

As for `COc1ccc(C(=O)Nc2ccc(Cl)cn2)cc1Cl`, the AC50 was 0.631 µM (active). On the same count and under the same terms, to `Cc1nn(CC(O)COc2ccc3c(c2)CCC3)c(C)c1Br` (stereo unspecified) belongs 12.6 µM (active). Take `O=C(N/N=C/c1ccc2c(c1)OCO2)/C(=C/c1ccc2c(c1)OCO2)NC(=O)c1ccccc1`: the “activity, negative = inhibition” value was -28.9%. Still for that read-out and setting: to `CC(=O)OC[C@@H]1O[C@H](CCO/N=C(\C)CCN2CCCc3nc(C)c(C)cc32)C=C[C@@H]1OC(C)=O` belongs -5.74% [at 11.4 µM]; to `O=C(NN1C(=O)c2ccccc2C1=O)C1CCCCC1`, 6.68%. As for `CN(C)CCCO[C@H]1[C@@H]2OC(C)(C)O[C@@H]2O[C@@H]1[C@H](O)CO`, the activity, negative = inhibition is -3.46% [at 25.6 µM]. The same measure, in the same setting: for `CSCC[C@@H]1NC(=O)C/C=C\[C@@H](C)COC(=O)[C@@H](C)COC1=O` the value was 4.43% [at 11.4 µM].

With `Cc1nnsc1SCC(=O)O`, the “activity, negative = inhibition” value is -5.81%. For the compound `COc1ccccc1-c1ccc2ncnc(NCCN3CCOCC3)c2c1`, the AC50 is 15.8 µM (active). Still for that read-out and setting: for `CCN(CC)C(=S)SSC(=S)N(CC)CC` the value was 6.31 µM (active) and 1.58 µM (active); for `COc1nc(C)nc(Cl)c1NC1=NCCN1`, “inactive”.

Consider `c1ccc(CNc2ncnc3ccc(-c4cccnc4)cc23)cc1`, for which the AC50 was 0.126 µM (active).

In the case of `C/C(=N/Nc1ccc2ccccc2n1)c1ccccc1O`, the AC50 is 1.58 µM (active). The same measure, in the same setting: for `CCOc1ccc(NC2=NCC(=O)N2Cc2cccs2)cc1` the value was 22.4 µM (active).

Turning to `O=C(c1ccco1)N1CCC2(CC1)CN(C(c1ccccc1)c1ccccc1)C2`, the “activity, negative = inhibition” value is -18.6%.

Regarding `COc1ccccc1-c1cc(NCc2cccs2)ncn1`, the AC50 was 1.58 µM (active). On the same count and under the same terms, for `COCC(=O)N1CCC2(CC1)CN(C(=O)Nc1ccccc1)C2` the value was 12.6 µM (active). Consider `CN(C)c1ccc(-c2ccc3ncnc(N4CCNCC4)c3c2)cc1`, for which the AC50 is 2.51 µM (active). `CN1CCN(c2ncnc3ccc(-c4ccc5c(c4)OCO5)cc23)CC1`: the AC50 was 2.51 µM (active).

In the case of `CS(=O)(=O)Nc1cccc(-c2ccc3ncnc(NCc4cccnc4)c3c2)c1`, the AC50 is 0.316 µM (active). In the case of `O=[N+]([O-])c1ccc(S(=O)(=O)Cc2ccccc2)c2nonc12`, the activity, negative = inhibition is -5.25% [at 2.29 µM]. Take `CCOc1ccc(N2C(=O)c3cccnc3C2=O)cc1`: the “activity, negative = inhibition” value was -25.1%. For `CCCc1nnc(SCC(=O)N2CCCCC2C)n1CCCOC` (stereo unspecified), the “activity, negative = inhibition” value was 4.74%. Regarding `COc1ccc(OC)c(Nc2nc(-c3sc(NC(=O)c4ccccc4)nc3C)cs2)c1`, the “activity, negative = inhibition” value is -16%. For `CCn1c(SCC(=O)N2CCN(S(=O)(=O)c3ccccc3)CC2)nnc1-c1cccs1`, the “activity, negative = inhibition” value was -26.8%.

Take `O=S(=O)(c1ccccc1)N1CCC2(CCN(C(c3ccccc3)c3ccccc3)CC2)CC1`: the “activity, negative = inhibition” value is -19.9%. Still for that read-out and setting: to `COc1cccc(NC(=O)CSc2nc3c(c(-c4ccco4)c2C#N)CCCC3)c1` belongs -1.32%.
